Several values for one entry are separate records, joined by “and”; a condition that tells them apart may be missing. Equal values may be shown once. Activity calls are given as the source filed them. The calls were made as follows: active = hit-call score of the fitted dose curve at least 0.9, where 1 is the maximum; inactive = score below 0.9.
read-out: Monocyte Chemoattractant Protein-1 (MCP1), CCL2 (gene 6347); assay: BSK_LPS_MCP1: BioMAP Diversity Plus: LPS Assay for Monocyte Chemoattractant Protein-1 (MCP1) Biomarker Activity (AID 2283081); conditions: primary human HUVEC with PBMC; actives raise or lower the signal;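 as to AC50: co-culture stimulated with LPS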
Procedure: BSK_LPS is a cell-based, multiplexed-readout assay that uses umbilical vein endothelium and peripheral blood mononuclear cells, a human vascular primary cell co-culture, with measurements taken at 24 hours after chemical dosing in a 96-well plate.BSK_LPS_MCP1 is an assay component measured in the BSK_LPS assay. It measures MCP-1 antibody related to regulation of gene expression using ELISA technology.Data from the assay component BSK_LPS_MCP1 was analyzed into 1 assay endpoint. This assay endpoint, BSK_LPS_MCP1, was analyzed with bidirectional fitting relative to DMSO as the negative control and baseline of activity. Using a type of binding reporter, gain or loss-of-signal activity can be used to understand changes in the signaling as they relate to the gene CCL2. Furthermore, this assay endpoint can be referred to as a primary readout, because this assay has produced multiple assay endpoints where this one serves a signaling function. To generalize the intended target to other relatable targets, this assay endpoint is annotated to the cytokine intended target family, where the subfamily is chemotactic factor.
The levels of cell surface (or secreted, indicated by the prefix "s") biomarker endpoints were measured by ELISA. Overt cytotoxicity to cells in confluent adherent cultures (all systems other than the BT system) was assessed by measuring total protein levels using sulforhodamine B (SRB) staining in parallel cultures at the time of biomarker measurements, indicated as SRB endpoints. For proliferation assays for adherent cell types, individual cell types are cultured at sub-confluence and relative cell numbers quantified by SRB staining at time points optimized for each system (48 h: 3C and CASM3C systems; 72 h: BT and HDF3CGF systems; 96 h: SAg system). SRB was performed by staining cells with 0.1% SRB after fixation with 10% TCA and reading wells at 560 nm.Viability and proliferation of PBMC (T cells) was quantified by Alamar Blue reduction for the SAg and BT systems. For PBMC viability (referred to as PBMC Cytotoxicity within the assay endpoint names), cells were plated (75,000/well in a 96-well plate) and then chemical samples added for 1 h before addition of activators, SEB and TSST-1 (20 ng/mL final concentration each). Cells were incubated for 90 h. Then, Alamar Blue (20 uL/well) (Invitrogen, Cat DAL1100) was added for 6 h, and the plates were read with a fluorescence microplate reader at 546/580 nm (excitation/emission). For PBMC proliferation, cells were plated and activated as above but incubated for only 16 h prior to addition of Alamar Blue. Plates were read after 6 h.

Q: For `CCOC(=O)c1ccc(O)cc1`, which outcome is on record?
A: inactive

Q: How did the outcome turn out when `C=CCOC(Cn1ccnc1)c1ccc(Cl)cc1Cl` (stereo not given) was run?
A: inactive

Q: `O=C(O)C1(C(=O)Nc2ccc(Cl)cc2Cl)CC1` was tested. Which outcome did it give?
A: inactive

Q: For `CCOC(=O)COc1cc(-n2ncc(C(F)(F)F)c(C)c2=O)c(F)cc1Cl`, which outcome is on record?
A: inactive

Q: For `CCOC(=O)NCCOc1ccc(Oc2ccccc2)cc1`, which AC50 is on record?
A: 14.4 µM (active)

Q: Which AC50 does the source give for `CC(=O)[C@H]1CC[C@H]2[C@@H]3CCC4=CC(=O)CC[C@]4(C)[C@H]3CC[C@]12C` here?
A: 25 µM (active)

Q: Which outcome does the source give for `CCC(O)=C1C(=O)CC(C(=O)O)CC1=O` (stereo not given) here?
A: inactive

Q: `OB(O)O` was tested. Which outcome did it give?
A: inactive

Q: `CN(C)C(=O)Nc1ccc(Cl)c(Cl)c1` was tested. Which outcome did it give?
A: inactive

Q: For `Oc1ccc(C(c2ccc(O)cc2)C(Cl)(Cl)Cl)cc1`, which AC50 is on record?
A: 33.9 µM (active)

Q: `CCN(Cc1c(F)cccc1Cl)c1c([N+](=O)[O-])cc(C(F)(F)F)cc1[N+](=O)[O-]` was tested. Which outcome did it give?
A: inactive

Q: With `N#CSCSc1nc2ccccc2s1` as the compound, how does the AC50 read?
A: 6.17 µM (active) and 6.23 µM (active)

Q: For `CCCCCOC(=O)COc1cc(N2C(=O)C3=C(CCCC3)C2=O)c(F)cc1Cl`, which outcome is on record?
A: inactive

Q: How did the outcome turn out when `CSC(=O)c1cccc2nnsc12` was run?
A: inactive

Q: For `C[C@]12C[C@H](O)[C@H]3[C@@H](CCC4=CC(=O)CC[C@@]43C)[C@@H]1CC[C@@H]2C(=O)CO`, which outcome is on record?
A: inactive

Q: With `CCCCOCCOCCOCc1cc2c(cc1CCC)OCO2` as the compound, how does the outcome read?
A: inactive

Q: For `CCOC(=O)C(C)Oc1ccc(Oc2cnc3cc(Cl)ccc3n2)cc1` (stereo not given), which outcome is on record?
A: inactive

Q: `COc1nc(C)nc(NC(=O)NS(=O)(=O)c2ccccc2OCCCl)n1` was tested. Which outcome did it give?
A: inactive

Q: For `COC(=O)c1cccc(C)c1S(=O)(=O)NC(=O)Nc1nc(OCC(F)(F)F)nc(N(C)C)n1`, which outcome is on record?
A: inactive

Q: With `Cc1nn(C)c(Oc2ccccc2)c1C=NOCc1ccc(C(=O)OC(C)(C)C)cc1` as the compound, how does the AC50 read?
A: 17.5 µM (active)

Q: Which outcome does the source give for `CCSC(=O)N(CC(C)C)CC(C)C` here?
A: inactive

Q: Which outcome does the source give for `c1ccc2[nH]c(-c3cscn3)nc2c1` here?
A: inactive

Q: How did the outcome turn out when `C#CCOC(=O)[C@@H](C)Oc1ccc(Oc2ncc(Cl)cc2F)cc1` was run?
A: inactive

Q: How did the outcome turn out when `CCC(C)OC(=O)N1CCCCC1CCO` (stereo not given) was run?
A: inactive

Q: `CCCOC(=O)c1ccc(C(=O)OCCC)nc1` was tested. Which AC50 did it give?
A: 1.84 µM (active)

Q: Which outcome does the source give for `CCN(CC)C(=O)c1cccc(C)c1` here?
A: inactive

Q: How did the outcome turn out when `CCCN(CCC)C(=O)SCC` was run?
A: inactive

Q: `COC(=O)CSc1cc(N=c2sc(=O)n3n2CCCC3)c(F)cc1Cl` was tested. Which outcome did it give?
A: inactive

Q: How did the outcome turn out when `c1ccc(Nc2ccccc2)cc1` was run?
A: inactive

Q: Which outcome does the source give for `CCOC(=O)C(C)Oc1ccc(Oc2nc3ccc(Cl)cc3o2)cc1` (stereo not given) here?
A: inactive

Q: With `CCNc1nc(N)nc(Cl)n1` as the compound, how does the outcome read?
A: inactive

Q: How did the outcome turn out when `CC(C)(C)[C@@H](O)[C@@H](Cc1ccc(Cl)cc1)n1cncn1` was run?
A: inactive

Q: For `CCCN(CCC)c1c([N+](=O)[O-])cc(C(F)(F)F)c(N)c1[N+](=O)[O-]`, which outcome is on record?
A: inactive

Q: Which outcome does the source give for `C#C[C@]1(O)CC[C@H]2[C@@H]3CCC4=CC(=O)CC[C@@H]4[C@H]3CC[C@@]21CC` here?
A: inactive

Q: How did the outcome turn out when `S=C(S)NCCNC(=S)S.[Mn+2].[S-]C([S-])=NCCN=C([S-])[S-].[Zn+2]` was run?
A: inactive

Q: How did the outcome turn out when `CCOC(=O)[C@H](C)Oc1ccc(Oc2nc3ccc(Cl)cc3o2)cc1` was run?
A: inactive

Q: `O=C(c1ccc(O)cc1O)c1ccc(O)cc1O` was tested. Which outcome did it give?
A: inactive

Q: With `CCCCC(CC)CN1C(=O)C2C3C=CC(C3)C2C1=O` (stereo not given) as the compound, how does the outcome read?
A: inactive

Q: How did the outcome turn out when `COC(=O)c1ccccc1C(=O)O` was run?
A: inactive

Q: For `COCCO`, which outcome is on record?
A: inactive
